JMJD2A Tudor inh: blocks the human JMJD2A Tudor domain; Potency, µM (series often up to 114 µM), without a hit: at the highest dose activity change, negative = inhibition, actives largely listed as inhibitors; 390,000 compounds, 4.4% hits; AlphaScreen JMJD2A-Tudor / H3K4me3 peptide binding; further: potency means the concentration at half of the fitted maximal effect; on the % scale 0 is the no-effect control and ±100 the full control effect; nearly all actives have a fitted effect of over 50% in size
Target sequence (O75164 whole entry, looked up, the tested form may be a part): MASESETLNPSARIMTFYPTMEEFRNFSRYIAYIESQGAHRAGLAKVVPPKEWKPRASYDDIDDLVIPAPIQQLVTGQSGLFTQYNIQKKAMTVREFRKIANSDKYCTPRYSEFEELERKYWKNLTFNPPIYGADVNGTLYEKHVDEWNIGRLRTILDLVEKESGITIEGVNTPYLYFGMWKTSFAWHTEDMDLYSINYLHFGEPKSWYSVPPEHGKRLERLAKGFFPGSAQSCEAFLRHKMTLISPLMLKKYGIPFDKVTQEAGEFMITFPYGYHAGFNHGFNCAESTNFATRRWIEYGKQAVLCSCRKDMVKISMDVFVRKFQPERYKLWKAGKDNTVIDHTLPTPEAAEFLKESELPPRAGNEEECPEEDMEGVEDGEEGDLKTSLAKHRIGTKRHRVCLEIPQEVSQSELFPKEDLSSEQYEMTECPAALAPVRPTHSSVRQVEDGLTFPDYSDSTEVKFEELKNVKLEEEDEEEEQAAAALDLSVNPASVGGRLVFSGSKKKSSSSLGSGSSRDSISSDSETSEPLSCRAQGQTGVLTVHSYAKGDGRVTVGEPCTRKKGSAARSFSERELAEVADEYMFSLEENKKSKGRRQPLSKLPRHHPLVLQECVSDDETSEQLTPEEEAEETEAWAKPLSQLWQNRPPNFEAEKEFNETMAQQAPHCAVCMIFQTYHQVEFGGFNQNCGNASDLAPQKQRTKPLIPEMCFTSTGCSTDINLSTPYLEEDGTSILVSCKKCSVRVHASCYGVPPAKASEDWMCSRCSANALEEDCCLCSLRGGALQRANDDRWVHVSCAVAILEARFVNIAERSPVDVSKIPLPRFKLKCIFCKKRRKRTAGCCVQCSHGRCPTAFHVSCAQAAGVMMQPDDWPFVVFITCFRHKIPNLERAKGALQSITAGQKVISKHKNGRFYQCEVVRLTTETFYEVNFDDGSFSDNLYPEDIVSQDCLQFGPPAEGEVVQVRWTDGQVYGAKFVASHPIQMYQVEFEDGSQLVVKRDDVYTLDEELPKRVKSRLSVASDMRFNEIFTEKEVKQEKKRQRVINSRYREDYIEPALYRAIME
BAZ2B inh: inhibitors of human BAZ2B bromodomain. 360,000 compounds, 4.4% hits. Potency, µM (highest dose often 114 µM), for the others: at the top dose activity change, negative = inhibition, actives largely listed as inhibitors. AlphaScreen BAZ2B-H3K14Ac peptide displacement. Q9UIF8. AID 504333; further: potency means the concentration at half of the fitted maximal effect; on the % scale 0 is the no-effect control and ±100 the full control effect; nearly all actives have a fitted effect of over 60% in size
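BAZ2B 50 nM plus b-H3(5-23)K14Ac 50 nM, PBS pH 7.4/0.01% Tween-20, 30 min RT; compound added (max 110 uM), 30 min RT; streptavidin donor/Ni-chelate acceptor beads 10 ug/mL final, 20 min dark; AlphaScreen read.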
PLK1 PBD inh: PLK1 (human) polo-box domain binding inhibition; AID 720504; Plk1 PBD binding of FITC phosphopeptide, fluorescence polarization; 360,000 compounds, 2.8% hits; Potency, µM, inactives show max response, negative = inhibition, usual class: inhibitors; further: potency means the concentration at half of the fitted maximal effect; series mostly up to about 57 µM; on the % scale 0 is the no-effect control and ±100 the full control effect; nearly all actives have a fitted effect of over 65% in size
HP1b binding inh: blocks HP1-beta chromodomain binding to methylated histone tails | AlphaScreen HP1-beta / biotin-H3K9me3 peptide binding | AID 540317 | 390,000 compounds, 0.56% hits | P83916 | Potency, µM (series often up to 114 µM), inactives show at the highest dose activity change, negative = inhibition, usual class: inhibitors; further: potency means the concentration at half of the fitted maximal effect; nearly all actives have a fitted effect of over 70% in size
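HP1-beta protein (50 nM final) preincubated 30 min at room temperature with biotinylated H3(1-18)K9me3 peptide (50 nM) in PBS pH 7.4, 0.01% Tween-20, then compound added for 30 min. AlphaScreen streptavidin donor/nickel chelate acceptor beads (10 ug/mL final), 30 min dark, luminescence read.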
PI5P4K alpha inh: inhibitors of human PI5P4K alpha; max response, %; 330,000 compounds, 1.2% hits; P48426; PI5P4Kalpha enzyme, ADP-Glo luminescence, 60 min; hits give low values; active means max response of -50% or lower; inconclusive means between -30% and -50%; inactive means -30% or higher; further: value at the top dose of about 77 µM; on the % scale 0 is the no-effect control and ±100 the full control effect
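qHTS, 1536-well: enzyme/substrate mix, compound by pin tool, 5 microM ATP final; RT 60 min; ADP-Glo reagents 1 (45 min) then 2 (30 min); luminescence.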
G9a block: blocks human histone lysine methyltransferase G9a. Q96KQ7. G9a H3K9 monomethylation, AlphaScreen, 2 h. Potency, µM (top dose mostly 102 µM), without a hit: at the highest dose activity, negative = inhibition, actives largely listed as inhibitors. 350,000 compounds, 8.8% hits. AID 504332; further: potency means the concentration at half of the fitted maximal effect; on the % scale 0 is the no-effect control and ±100 the full control effect; nearly all actives have a fitted effect of over 75% in size
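Using a bead-based AlphaScreen, monomethylated H3K9 product from 2 h room-temperature reactions (G9a 20 nM, peptide 500 nM, SAM 20 uM) was detected with 0.5 ug/mL rabbit anti-H3K9me1 antibody.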
Active calls of the source: *; [ ] = another dose, or the depositor's remark. An excerpt weighted towards active compounds, which were near 12% of everything screened. Unless noted, the call rests on the fitted dose curve; in most records, active means well fitted curve in the direction sought with a large enough effect; inconclusive means small, poorly fitted or top-dose-only effect, or another doubt; inactive means no such curve, though single readings can be large; an effect the other way counts as inactive or inconclusive.

For O=C(CSS(=O)(=O)O)N1CCN(C(=O)c2ccoc2)CC1 the results were JMJD2A Tudor inh -8.3%, BAZ2B inh -0.2%, PLK1 PBD inh inconclusive, HP1b binding inh 46.5%, PI5P4K alpha inh -0.1 and G9a block 20µM*.
`Cc1ccc(NC2=C(Cl)C(=O)c3ccccc3C2=O)cc1` gave JMJD2A Tudor inh inconclusive, BAZ2B inh inconclusive, PLK1 PBD inh -2.6%, HP1b binding inh -19.9%, PI5P4K alpha inh -5.8 and G9a block 79.4µM*.
For COc1ccc(CNC(=O)c2[nH]c(C(F)(F)F)nc2-c2ccccc2)cc1OC the results were PLK1 PBD inh -13.3% and PI5P4K alpha inh -5.8.
Screening COc1ccc(/C=N/Nc2cc(N3CCCC3)nc(N3CCCC3)n2)cc1 returned JMJD2A Tudor inh inconclusive, BAZ2B inh inconclusive, PLK1 PBD inh -5.5%, HP1b binding inh -10.1%, PI5P4K alpha inh -3.9 and G9a block 22.4µM*.
Screening CCOC(=O)NNC(=O)CCn1c2c(c3ccccc31)CCCC2 returned JMJD2A Tudor inh -20.9%, BAZ2B inh inconclusive, PLK1 PBD inh 3.0%, HP1b binding inh 10.8% and PI5P4K alpha inh 7.7.
`CC(=O)c1ccc(NC(=S)N2CCN(c3cccc(Cl)c3)CC2)cc1` gave JMJD2A Tudor inh -7.2%, BAZ2B inh -12.5%, PLK1 PBD inh -5.9%, HP1b binding inh 17.6%, PI5P4K alpha inh -0.7 and G9a block 10.0%.
CC(=O)Nc1ccc(S(=O)(=O)Nc2nnc(CC(C)(C)C)s2)cc1 was read as JMJD2A Tudor inh -29.8%, BAZ2B inh inconclusive, PLK1 PBD inh 26.7µM*, HP1b binding inh inconclusive, PI5P4K alpha inh -13.2 and G9a block inconclusive.
Cn1c(N)c(C(=O)COC(=O)Cc2ccc(Br)cc2)c(=O)n(C)c1=O was read as JMJD2A Tudor inh -4.1%, PLK1 PBD inh -1.2%, HP1b binding inh 20.5% and PI5P4K alpha inh 5.5.
Screening Cc1ccc(N2CCN(CCCN3C(=O)C4CCCN4C3=O)CC2)cc1 (stereo not drawn) returned JMJD2A Tudor inh -21.3%, BAZ2B inh inconclusive, PLK1 PBD inh -14.9%, HP1b binding inh 23.6%, PI5P4K alpha inh 1.9 and G9a block 8.91µM*.
For CCOC(=O)Cc1csc(NC(=O)CSc2nnc(C3CC3)n2C)n1 the results were JMJD2A Tudor inh -10.3%, BAZ2B inh 4.8%, PLK1 PBD inh 1.1%, HP1b binding inh 25.4%, PI5P4K alpha inh -3.0 and G9a block -0.6%[59 µM].
For O=C(COC(=O)c1c[nH]c(=O)[nH]c1=O)Nc1ccccc1 the results were JMJD2A Tudor inh 9.8%, BAZ2B inh -27.7%, PLK1 PBD inh 8.8%, HP1b binding inh 43.0%, PI5P4K alpha inh -1.6 and G9a block -1.0%.
Screening Cc1ccc(S(=O)(=O)Nc2nnc(CC(C)(C)C)s2)cc1 returned JMJD2A Tudor inh -20.7%, BAZ2B inh -21.3%, PLK1 PBD inh 26.7µM*, HP1b binding inh -5.1%, PI5P4K alpha inh 0.8 and G9a block 35.5µM*.
Screening CCc1ccc(C(C)NC(=O)c2cccs2)cc1 (stereo not drawn) returned JMJD2A Tudor inh -6.8%, PLK1 PBD inh 3.0%, HP1b binding inh -2.6% and PI5P4K alpha inh -2.7.
Screening COc1ccc(C2=[N+](C)CCn3cccc32)c(OC)c1 returned JMJD2A Tudor inh 17.8µM*, BAZ2B inh -34.3%, PLK1 PBD inh -21.2%, HP1b binding inh inconclusive, PI5P4K alpha inh -14.9 and G9a block 7.08µM*.
For COc1ccc(Nc2c(-c3ccc(C)o3)nc3ccccn23)cc1 the results were JMJD2A Tudor inh inconclusive and HP1b binding inh -17.9%.
Screening Cc1ccc(CN2C(=O)C3CCCN3c3ccc(C#N)cc32)cc1 (stereo not drawn) returned BAZ2B inh -17.9% and G9a block 20µM*.
Screening Cc1ccc(C2CC(=O)N3CN(Cc4ccco4)CSC3=C2C#N)cc1 (stereo not drawn) returned JMJD2A Tudor inh 56.2µM*, BAZ2B inh -7.5%, PLK1 PBD inh 26.7µM*, HP1b binding inh inconclusive and G9a block inconclusive.
Screening O=C(CSc1ccc(Cl)cc1)Nn1cnnc1 returned JMJD2A Tudor inh 13.6%, BAZ2B inh 13.4%, PLK1 PBD inh 10.6µM*, HP1b binding inh 83.0% and G9a block 2.0%.
COc1ccccc1-c1nnc(SCC#CCOC(=O)c2ccc(F)cc2)o1 was read as JMJD2A Tudor inh 17.7%.
For O=C(CSCc1ccccc1)Nc1cccc(F)c1 the results were JMJD2A Tudor inh 44.7µM*, BAZ2B inh 3.5%, PLK1 PBD inh 3.36µM*, HP1b binding inh 22.4%, PI5P4K alpha inh -22.6 and G9a block 8.8%[59 µM].
Screening S=c1[nH]ncn1/N=C/c1ccc(Br)cc1 returned JMJD2A Tudor inh 7.94µM*, BAZ2B inh -29.1%, PLK1 PBD inh -23.6%, HP1b binding inh -5.3%, PI5P4K alpha inh -0.5 and G9a block 1.26µM*.
O=C(N/N=C/c1c[nH]c2ccccc12)c1cc(-c2ccc3ccccc3c2)n[nH]1 was read as JMJD2A Tudor inh -23.3%, BAZ2B inh -23.7%, PLK1 PBD inh 0.0%, HP1b binding inh -2.4%, PI5P4K alpha inh -56.7* and G9a block -23.6%.
`COc1ccc([C@@H]2CC=C(C(=O)O)[C@H](c3ccc(Br)cc3)N2S(=O)(=O)c2ccc(C)cc2)cc1OC` gave JMJD2A Tudor inh -16.5%, PLK1 PBD inh -5.1%, HP1b binding inh 12.7% and PI5P4K alpha inh 0.1.
Cc1ccn2c(Nc3ccc4c(c3)OCO4)c(-c3ccc(N(C)C)cc3)nc2c1 was read as JMJD2A Tudor inh inconclusive, HP1b binding inh -2.9% and G9a block 2µM*.
`COC(=O)C[C@@H]1C=C[C@H](NC(=O)Nc2ccc(F)cc2)[C@@H](CO)O1` gave PLK1 PBD inh -4.5% and PI5P4K alpha inh 0.4.
`CCOC(=O)C1CCN(S(=O)(=O)c2ccc(-c3nc4ccccc4s3)s2)CC1` gave JMJD2A Tudor inh -22.6%, BAZ2B inh -34.2%, PLK1 PBD inh -9.8%, HP1b binding inh 39.5%, PI5P4K alpha inh -29.3 and G9a block 35.5µM*.
`Cc1cc(O)cc2c1C(=O)/C(=C/c1ccco1)O2` gave JMJD2A Tudor inh inconclusive, BAZ2B inh inconclusive, PLK1 PBD inh inconclusive, HP1b binding inh -30.8%, PI5P4K alpha inh -28.7 and G9a block inconclusive.
